Where “and” joins values, the source holds several entries; their conditions need not be identical. Equal values may be shown once. Results filed as inconclusive are left out. Values without a mark were called inactive. Calls of active or inactive are those of the source. Unless noted, the call rests on the fitted dose curve; in most records, active means well fitted curve in the direction sought with a large enough effect; inconclusive means small, poorly fitted or top-dose-only effect, or another doubt; inactive means no such curve, though single readings can be large; an effect the other way counts as inactive or inconclusive.

Data on 9 molecules can be found in PubChem BioAssay (NCATS).

A short description of assay [1]: Cell Viability - Jurkat (AID 426;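 active means dose-dependent loss of cell ATP signal giving a full or clear fitted curve, ranked by lower potency value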;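 further: potency means the concentration at half of the fitted maximal effect; cells exposed to compound for 40 hours at 37 °C before ATP read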). Particulars: qHTS. Summed up:
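Cytotoxicity taken as drop in cellular ATP (CellTiter-Glo luminescence, 20 min room temperature) after 40 hr, 37C treatment of 5000 Jurkat Clone E6-1 cells per well; concentration-response fitted with Hill equation for AC50.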

Assay [2] in a line: Cell Viability - Hek293 (AID 427;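 active means compounds whose dose-response curve shows a full or clear partial loss of cell viability, called from curve shape rather than a numeric limit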;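 further: potency means the concentration at half of the fitted maximal effect; cells exposed to compound for 40 hours at 37 °C before reading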). The note with it: qHTS. Summed up: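 Luminescent ATP read-out (CellTiter-Glo, 20 min RT) after 40 hr compound exposure at 37 °C in complete medium. Signal normalized to DMSO (basal) and 100 uM tamoxifen (100% inhibition); concentration-response fitted with the standard Hill equation to give AC50.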
A short description of assay [3]: Cell Viability - HepG2 (AID 433; calls by dose curve;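 further: potency means the concentration at half of the fitted maximal effect; cells exposed to compound for 40 hours; potency for ATP loss meaning cytotoxicity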). The note with it: qHTS. In outline: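 HepG2 hepatocellular carcinoma cells (1500/well) were treated with compounds for 40 h at 37 °C in complete medium; intracellular ATP was read by CellTiter-Glo luminescence. Data were normalized to DMSO and 100 uM tamoxifen, and AC50 came from Hill fits.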
For orientation: qHTS replaces the single test concentration by a dilution series.

Assay [4] can be described thus: Cell Viability - H-4-II-E (AID 543).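 Further: cells exposed to compound for 40 hours; on the % scale 0 is the no-effect control and ±100 the full control effect; nearly all actives have a fitted effect of over 35% in size.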 The note with it: H-4-II-E rat hepatoma viability; series mostly up to 92.2 µM. Summed up:
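CellTiter-Glo luminescence (intracellular ATP) measured after 40 h compound exposure at 37 °C in H-4-II-E rat hepatoma cells seeded at 1500/well. Values are AC50s fitted with the standard Hill equation.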

Assay [5] can be described thus: Cellular Toxicity (caspase-3) NIH 3T3 (AID 666).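 Further: caspase signal read after 16 h compound exposure.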 The note with it: NIH 3T3 caspase-3 activation, apoptosis/toxicity, 0% DMSO, 100% is 100 µM tamoxifen; series mostly up to 92.2 µM. Summed up: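 Caspase-Glo 3/7 luminescence reported caspase activation in 1000 NIH 3T3 cells/well after 16 h compound exposure at 37 C. DMSO set basal and 100 uM tamoxifen set 100% stimulation; concentration-response modeled with the Hill equation for AC50.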

A short description of assay [6]: Cell Viability - LYMP2-009 (AID 968).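 Further: 0% = DMSO alone and the full-kill end = tetraoctylammonium bromide at 92 µM; nearly all actives have a fitted effect of over 55% in size.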 The note with it: LYMP2-009 lymphoblastoid cell viability; series mostly up to 92.2 µM.
Assay [7] in a line: Cell Viability - LYMP2-015 (AID 971).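 Further: 0% = DMSO only and full effect = 92 µM tetraoctylammonium bromide; nearly all actives have a fitted effect of over 55% in size.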 The note with it: LYMP2-015 lymphoblastoid cell viability; series mostly up to 92.2 µM. Summed up:
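Cytotoxicity readout: decrease in intracellular ATP (CellTiter-Glo luminescence) in 2500 LYMP2-015 lymphoblastoid cells/well after 24 h compound exposure at 37 C. Concentration-response data fitted with the standard Hill equation to give AC50.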

Assay [8] can be described thus: Cell Viability - LYMP2-008 (AID 980). Further: on the % scale 0 is the no-effect control and ±100 the full control effect; nearly all actives have a fitted effect of over 60% in size. Particulars: LYMP2-008 lymphoblastoid cell viability, qHTS; series mostly up to 92.2 µM. Summed up:
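Cytotoxicity determined from ATP-dependent luciferase luminescence (CellTiter-Glo) following 24 h compound exposure of human lymphoblastoid LYMP2-008 cells at 37 C. Concentration-response data fitted to the Hill equation to give AC50.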

The nature of assay [9]: Cell Viability - LYMP2-020 (AID 986).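 Further: plate controls were DMSO only for no effect and tetraoctylammonium bromide at 92 µM for full effect; nearly all actives have a fitted effect of over 55% in size.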 Particulars: series mostly up to 92.2 µM. Summed up:
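Cytotoxicity in qHTS format: luminescent ATP readout from CellTiter-Glo after 24 h compound exposure at 37 C in complete medium. LYMP2-020 lymphoblastoid cells were seeded at 2500/well; concentration-response data fitted to the Hill equation for AC50.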

The nature of assay [10]: Cell Viability - LYMP2-022 (AID 987).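 Further: 0% = DMSO alone and full effect = tetraoctylammonium bromide at 92 µM; nearly all actives have a fitted effect of over 55% in size.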 Particulars: LYMP2-022 lymphoblastoid cell viability; series mostly up to 92.2 µM. In outline: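 Cytotoxicity read as decreased cellular ATP (CellTiter-Glo luminescence, 30 min room temperature) after 24 hours compound exposure of 2500 lymphoblastoid LYMP2-022 cells/well at 37 C. Concentration-response data fitted with standard Hill equation for AC50.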

A short description of assay [11]: Cell Viability - LYMP2-024 (AID 988).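 Further: plate controls were DMSO only for no effect and 92 µM tetraoctylammonium bromide for full effect; nearly all actives have a fitted effect of over 60% in size.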 Particulars: LYMP2-024 lymphoblastoid cell viability; series mostly up to 92.2 µM. Summed up: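 Cytotoxicity was taken as a decrease in ATP (CellTiter-Glo luminescence) after 24 hr compound exposure at 37 C of LYMP2-024 lymphoblastoid cells, 2500 cells/well. Concentration-response data were fitted to the Hill equation to give AC50.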

Assay [12] can be described thus: Cell Viability - LYMP2-026 (AID 989). Further: on the % scale 0 is the no-effect control and ±100 the full control effect; nearly all actives have a fitted effect of over 50% in size. Particulars: LYMP2-026 lymphoblastoid cell viability, qHTS; series mostly up to 92.2 µM. In outline:
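Cytotoxicity read as ATP-dependent luminescence (CellTiter-Glo, 30 min room temperature) after 24 h compound treatment at 37 C. LYMP2-026 lymphoblastoid line seeded at 2500 cells/well; AC50 derived by standard Hill equation.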

A short description of assay [13]: Cell Viability - LYMP1-002 - Assay at 40 hr (AID 994).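 Further: 0% = DMSO only and full inhibition = 92 µM tetraoctylammonium bromide; nearly all actives have a fitted effect of over 60% in size.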 The note with it: LYMP1-002 lymphoblastoid cell viability; series mostly up to 92.2 µM. In outline: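 Cytotoxicity was read as loss of cellular ATP (CellTiter-Glo luminescence) after 40 hr compound exposure at 37 C of 2500 LYMP1-002 lymphoblastoid cells per well. Concentration-response data were fitted with the standard Hill equation to give AC50.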

Assay [14] deals with Glucocorticoid receptor (Homo sapiens) (UniProt P04150). Put plainly: qHTS assay for small molecule antagonists of glucocorticoid receptor signaling (AID 588533; active means well fitted inhibition curve with a large enough effect in the signal ratio, with a control signal flat, not every such curve was filed as active; the % refers to the signal ratio;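 further: cells stimulated with 2 nM dexamethasone as agonist; on the % scale 0 is the no-effect control and ±100 the full control effect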). The note with it: HeLa MMTV-bla, GRE beta-lactamase ratio, antagonist mode, 18 h; series mostly up to 76.8 µM. In outline:
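Antagonist-mode qHTS: compound titrations added to GRE-bla HeLa cells, then dexamethasone 2 nM final; 18 h, 37 C. CCF4 FRET fluorescence normalized to dexamethasone and DMSO; IC50 from Hill fit.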

Assay [15] addresses Vitamin D3 receptor (Homo sapiens) (UniProt P11473). Description: qHTS assay for small molecule antagonists of vitamin D receptor signaling (AID 588541; calls by dose curve;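 further: receptor activated by calcitriol during compound treatment; on the % scale 0 is the no-effect control and ±100 the full control effect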). The note with it: HEK293T VDR-UAS-bla, beta-lactamase ratio, antagonist mode; series mostly up to 76.7 µM. Summed up:
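VDR-UAS-bla HEK293T cells (2000/well, 2% charcoal-stripped FBS) were treated with titrated compounds plus 1-alpha,25-dihydroxyvitamin D3 (50 nM or 3 nM final) for 16 h at 37 C. CCF4 beta-lactamase fluorescence was read; Hill fits gave IC50.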

A short description of assay [16]: qHTS assay for small molecule activators of the p53 signaling pathway (AID 651743; active means well fitted activation curve with a large enough effect in the signal ratio, not every such curve was filed as active; the % refers to the signal ratio; further: % of control where 0% means no effect). The note with it: HCT-116 p53RE-bla, beta-lactamase FRET ratio, 16 h; activation: active compounds read high. In outline: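 Agonist-mode quantitative HTS in HCT-116 cells carrying a p53-response-element beta-lactamase reporter; 16 h compound treatment at 37 C, then FRET substrate loading for 2 h at room temperature and fluorescence read.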

Assay [17] is described as follows: qHTS assay for small molecule disruptors of the mitochondrial membrane potential - 5 hr assay (AID 651755; calls by dose curve; further: nearly all actives have a fitted effect of over 40% in size; further: potency means the concentration at half of the fitted maximal effect). The note with it: JC-1-type ratio dye; series mostly up to 92.2 µM. Summed up: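 Seed HepG2 overnight, add compound, incubate 5 hr at 37C and 5% CO2, stain 30 min with Mito-MPS, then measure monomer (490/535 nm) and aggregate (540/590 nm) fluorescence.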

Assay [18] addresses Vitamin D3 receptor (Homo sapiens) (UniProt P11473). Put plainly: qHTS assay for small molecule agonists of vitamin D receptor signaling (AID 588543; calls by dose curve;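 further: 0% = DMSO basal and 100% = reference agonist control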). The note with it: HEK293T VDR-UAS-bla, beta-lactamase ratio, 16 h; series mostly up to 76.8 µM. Summed up: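 GeneBLAzer VDR-UAS-bla HEK293T cells in 2% charcoal-stripped FBS medium were dosed with compound titrations for 16 h at 37 °C; CCF4 β-lactamase readout (405 nm ex, 460/530 nm em). EC50 and efficacy from Hill fits, normalized to 50 nM calcitriol (100%) and DMSO (0%).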

Assay [19] concerns the target Thyroid hormone receptor beta (Homo sapiens) (UniProt P10828). Put plainly: qHTS assay for small molecule agonists of thyroid hormone receptor beta signaling (AID 588545; calls by dose curve;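 further: 0% = DMSO only and 100% = 10 nM T3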). Particulars: TR-UAS-bla GripTite HEK 293, beta-lactamase ratio, agonist mode, 18 h, percent of T3 response, DMSO as zero; series mostly up to 76.7 µM. Summed up: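 Compounds were tested as agonists in TR-UAS-bla-GripTite HEK 293 cells. After 18 hrs at 37 C, CCF4 substrate was added and fluorescence read after 2 hrs at room temperature.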

The target in assay [20] is Peroxisome proliferator-activated receptor gamma (Homo sapiens) (UniProt P37231). Description: qHTS assay for small molecule antagonists of peroxisome proliferator-activated receptor gamma signaling (AID 588537; active means well fitted inhibition curve with a large enough effect in the signal ratio, with a control signal flat, not every such curve was filed as active; the % refers to the signal ratio;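 further: reporter cells co-stimulated with 50 nM rosiglitazone agonist during compound treatment; % of control where 0% means no effect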). The note with it: HEK293 PPARg-UAS-bla, beta-lactamase ratio, antagonist mode; series mostly up to 76.8 µM. Summed up: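 Compounds are tested as concentration series for inhibition of rosiglitazone-driven (50 nM) reporter expression in GeneBLAzer PPAR-gamma-UAS-bla HEK293 cells. After 16 h at 37 C, CCF4 substrate is added for 2 h at room temperature and blue/green fluorescence is measured.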
Peroxisome proliferator-activated receptor gamma (Homo sapiens), sequence (P37231 whole entry, looked up): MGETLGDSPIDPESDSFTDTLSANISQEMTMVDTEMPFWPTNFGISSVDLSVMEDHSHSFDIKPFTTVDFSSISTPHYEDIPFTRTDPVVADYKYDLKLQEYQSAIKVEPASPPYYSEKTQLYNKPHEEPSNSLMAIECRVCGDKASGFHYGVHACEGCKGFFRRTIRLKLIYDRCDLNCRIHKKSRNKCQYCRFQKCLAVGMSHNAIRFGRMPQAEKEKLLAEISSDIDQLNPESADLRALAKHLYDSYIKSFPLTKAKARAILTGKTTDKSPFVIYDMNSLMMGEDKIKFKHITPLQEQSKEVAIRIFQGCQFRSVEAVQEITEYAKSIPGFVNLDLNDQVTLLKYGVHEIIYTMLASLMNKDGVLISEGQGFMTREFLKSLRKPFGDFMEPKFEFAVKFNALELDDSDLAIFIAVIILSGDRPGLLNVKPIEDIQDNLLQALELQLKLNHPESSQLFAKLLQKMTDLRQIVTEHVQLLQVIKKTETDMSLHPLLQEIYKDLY

Thyroid hormone receptor beta (Homo sapiens), sequence (P10828 whole entry, looked up): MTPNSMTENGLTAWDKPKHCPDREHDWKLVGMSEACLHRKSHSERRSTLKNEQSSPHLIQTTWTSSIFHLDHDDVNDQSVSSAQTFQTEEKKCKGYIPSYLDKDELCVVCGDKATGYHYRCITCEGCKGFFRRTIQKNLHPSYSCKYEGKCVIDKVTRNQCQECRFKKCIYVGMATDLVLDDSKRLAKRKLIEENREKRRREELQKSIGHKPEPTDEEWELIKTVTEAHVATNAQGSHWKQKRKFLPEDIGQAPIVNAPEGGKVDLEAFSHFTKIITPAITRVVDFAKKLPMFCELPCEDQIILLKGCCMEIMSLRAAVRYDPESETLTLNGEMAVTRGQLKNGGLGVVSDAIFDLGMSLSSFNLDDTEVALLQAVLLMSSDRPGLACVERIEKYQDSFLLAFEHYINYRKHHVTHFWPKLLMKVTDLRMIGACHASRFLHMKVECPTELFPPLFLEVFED
Glucocorticoid receptor (Homo sapiens), sequence (P04150 whole entry, looked up): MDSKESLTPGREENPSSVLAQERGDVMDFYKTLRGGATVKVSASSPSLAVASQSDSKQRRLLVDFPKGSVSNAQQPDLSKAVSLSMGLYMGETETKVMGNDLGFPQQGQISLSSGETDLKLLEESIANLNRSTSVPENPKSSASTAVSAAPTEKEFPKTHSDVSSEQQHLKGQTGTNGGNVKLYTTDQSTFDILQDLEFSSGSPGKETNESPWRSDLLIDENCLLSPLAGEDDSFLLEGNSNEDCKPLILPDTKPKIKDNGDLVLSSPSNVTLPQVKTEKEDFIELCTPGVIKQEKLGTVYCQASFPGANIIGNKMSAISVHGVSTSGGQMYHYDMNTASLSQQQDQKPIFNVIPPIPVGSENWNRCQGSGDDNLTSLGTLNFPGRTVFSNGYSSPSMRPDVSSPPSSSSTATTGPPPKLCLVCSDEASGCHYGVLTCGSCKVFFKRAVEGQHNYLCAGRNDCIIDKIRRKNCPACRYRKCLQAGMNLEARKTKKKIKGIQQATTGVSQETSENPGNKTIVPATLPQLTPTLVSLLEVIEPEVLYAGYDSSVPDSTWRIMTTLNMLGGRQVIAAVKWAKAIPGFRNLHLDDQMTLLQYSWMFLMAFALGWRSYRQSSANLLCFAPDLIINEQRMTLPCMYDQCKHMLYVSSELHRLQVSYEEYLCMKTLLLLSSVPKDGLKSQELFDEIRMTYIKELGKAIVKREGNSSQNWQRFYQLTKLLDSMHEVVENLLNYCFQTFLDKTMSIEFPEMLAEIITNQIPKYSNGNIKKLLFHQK
Vitamin D3 receptor (Homo sapiens), sequence (P11473 whole entry, looked up): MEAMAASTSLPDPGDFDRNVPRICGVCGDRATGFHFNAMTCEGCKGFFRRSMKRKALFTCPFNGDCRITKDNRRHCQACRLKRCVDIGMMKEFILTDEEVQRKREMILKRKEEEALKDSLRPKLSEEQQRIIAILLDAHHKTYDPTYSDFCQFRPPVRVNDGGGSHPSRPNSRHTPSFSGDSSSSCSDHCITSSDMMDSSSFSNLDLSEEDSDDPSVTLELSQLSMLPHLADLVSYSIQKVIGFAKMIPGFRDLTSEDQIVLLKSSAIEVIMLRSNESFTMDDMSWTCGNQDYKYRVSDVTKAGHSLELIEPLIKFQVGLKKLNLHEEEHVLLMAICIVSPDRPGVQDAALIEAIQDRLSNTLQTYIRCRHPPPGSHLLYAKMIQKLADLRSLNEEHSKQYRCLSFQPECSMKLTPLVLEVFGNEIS

As to `c1ccc2c(c1)c1cccc3ccc4cccc2c4c31`, the Potency in [1], in assay [2] and in assay [3] was greater than 92 µM each time. The Potency entry in assay [4], in [6], in assay [7], in [8], in assay [9] and in assay [10] was “inactive” in each case. In addition, the Potency result in assay [11], in assay [12], in assay [13], in [14] and in assay [17] was “inactive” throughout. Further, the molecule was classed as inactive in [5] and in [15]. Also, in assay [16], the activation is 8.13% and 3.99%.

As to `COC(=O)c1ccc(C)cc1`, the Potency in assay [1], in assay [2] and in assay [3] was greater than 92 µM in each case. Also, the Potency result in assay [4], in assay [6], in [7], in assay [8], in [9] and in [10] was “inactive” in each case. Further, the Potency result in assay [11], in assay [12], in [13], in [14] and in assay [17] was “inactive” in each case. The call in assay [5], in assay [15], in [18] and in assay [19] was inactive. Moreover, in [16], the activation is 2.24% and -1.53%.

As for `O=C1c2ccccc2C(=O)C1c1ccc2ccccc2n1`, the Potency entry in [9], in assay [10], in assay [11], in assay [12], in assay [13] and in assay [14] was “inactive” each time. Besides, the outcome in assay [20], in assay [15], in assay [18] and in [19] was inactive. Moreover, the activation in assay [16] was 5.56% and 14%. The Potency in assay [17] was 1.68 µM (active).

For `CC1=CC(C)(C)Nc2ccccc21`, the Potency in [1], in assay [2] and in assay [3] was greater than 92 µM in each case. In addition, the Potency result in [4], in [6], in assay [7], in assay [8], in assay [9] and in [10] was “inactive” in each case. Further, the Potency result in [11], in assay [12], in assay [13] and in [17] was “inactive” in each case. Also, the call in assay [5], in assay [20], in assay [15], in assay [18] and in assay [19] was inactive. Also, in [16], the activation is -2.38% and -0.537%.

As for `CCCN(CCC)C(=O)SCC`, the Potency in assay [1], in assay [2] and in [3] was greater than 92 µM throughout. Moreover, the Potency entry in assay [4], in assay [6], in assay [7], in [8], in assay [9] and in [10] was “inactive” each time. Besides, the Potency result in assay [11], in [12], in [13], in assay [14] and in [17] was “inactive” each time. Also, the call in assay [5], in [20], in assay [15], in [18] and in assay [19] was inactive. For the same molecule, the activation in [16] is 0.439% and 11.8%.

`COCC(=O)O`: the Potency in [1], in assay [2] and in assay [3] was greater than 92 µM in each case. Also, the Potency result in [4], in assay [6], in [7], in assay [8], in assay [9] and in assay [10] was “inactive” throughout. Moreover, the Potency result in assay [11], in assay [12], in assay [13], in assay [14] and in assay [17] was “inactive” throughout. For the same molecule, the molecule was called inactive in [5], in assay [20], in assay [15], in assay [18] and in assay [19]. Moreover, in [16], the activation is 0.0042% and -6.16%.

As to `CCO[Si](CCCN)(OCC)OCC`, the Potency in assay [1], in [2] and in assay [3] was greater than 92 µM each time. For the same molecule, the Potency result in [4], in assay [6], in assay [7], in assay [8], in assay [9] and in assay [10] was “inactive” throughout. In addition, the Potency entry in [11], in assay [12], in assay [13], in assay [14] and in assay [17] was “inactive” in each case. For the same molecule, the molecule was classed as inactive in [5], in assay [20], in assay [15] and in assay [18]. Besides, the activation in assay [16] was -1.64% and -2.02%.

In the case of `Cc1cccc(O)c1`, in assay [14], the Potency result is “inactive”. For the same molecule, the result in assay [20] was inactive. The activation in assay [16] is -5.47% and -2.85%.

Turning to `CCC(C)c1ccccc1O` (stereo not drawn), the Potency in assay [1], in assay [2] and in assay [3] was greater than 92 µM each time. For the same molecule, the Potency result in assay [4], in assay [6], in assay [7], in assay [8], in assay [9] and in [10] was “inactive” each time. The Potency entry in [11], in assay [12], in assay [13], in [14] and in assay [17] was “inactive” each time. Further, the molecule was called inactive in assay [5], in assay [20], in [15], in assay [18] and in assay [19].
